FBA Mtb inh = inhibits M. tuberculosis FBA enzyme; purified M. tuberculosis FBA, fluorescence read-out; P9WQA3; AID 588726; 2.3% of 360,000 active; inhibition, % at 1 µM; in the data active = inhibition above about 27%;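 note: 0% = vehicle and 100% = reference inhibitor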
Rv3671c inh = Rv3671c (M. tuberculosis) protease inhibition; P9WHR9; AID 2606; 0.048% of 320,000 active; inhibition, % at 5.96 µM; in the data active = inhibition above about 38%;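 note: extracellular domain of Rv3671c used as enzyme; 0% = enzyme with DMSO and 100% = no enzyme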
BH1578 lux ind = inducers of Vibrio cholerae quorum light production without autoinducers; activation, % at 18.7 µM; 0.16% of 350,000 active; V. cholerae BH1578 lux reporter, luminescence, 6 h; in the data active = activation mostly above about 9.7%, no sharp cut-off
RecA splice inh = Mtb RecA intein splicing inhibition. inhibition, % (no concentration beside the values). cell-free RecA intein splicing, fluorescence. 0.75% of 290,000 active; in the data active = inhibition above about 30%;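 note: 0% = vehicle wells and 100% = reference inhibitor control wells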
UGM FP inh = blocks M. tuberculosis UGM enzyme; 0.06% of 320,000 active; P9WIQ1; purified UGM, fluorescence polarization probe displacement; AID 504406; inhibition, % at 10 µM; in the data active = inhibition above about 10%, passing the limit was not always enough
Target sequence (P9WIQ1 whole entry, looked up): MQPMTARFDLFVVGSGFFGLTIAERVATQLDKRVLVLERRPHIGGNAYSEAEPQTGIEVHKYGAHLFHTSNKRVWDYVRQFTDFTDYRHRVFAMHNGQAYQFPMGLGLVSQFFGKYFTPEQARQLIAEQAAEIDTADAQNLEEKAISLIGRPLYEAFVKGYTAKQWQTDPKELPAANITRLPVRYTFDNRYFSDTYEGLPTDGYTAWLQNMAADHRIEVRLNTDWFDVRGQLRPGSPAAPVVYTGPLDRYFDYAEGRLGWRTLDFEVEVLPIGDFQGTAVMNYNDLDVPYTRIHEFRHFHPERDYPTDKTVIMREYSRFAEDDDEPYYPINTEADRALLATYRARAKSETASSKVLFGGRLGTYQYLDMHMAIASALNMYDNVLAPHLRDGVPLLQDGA
GDH-TPI inh = GDH-TPI coupled enzyme inhibition counter-screen | inhibition, % at 4.8 µM | GDH-TPI coupled enzyme counterscreen, NADH absorbance | 1.2% of 360,000 active | AID 588335; in the data active = inhibition above about 30%;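 note: 0% = DMSO wells and 100% = wells lacking the enzyme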
Starred values were filed as active, the others as inactive. Rows were chosen to be rich in hits. Some 4.1% of all compounds tested hit in one or more screens of this group.

Results for COc1ccccc1C(=O)NCC(=O)N=Nc1c(O)n(C(C)C)c2ccccc12 ?
FBA Mtb inh: 1; Rv3671c inh: -5; BH1578 lux ind: 0; RecA splice inh: 2; UGM FP inh: 3; GDH-TPI inh: 31*

What do the screens show for `CCN(CC)S(=O)(=O)c1ccc(=O)n(CC(=O)N2Cc3ccccc3CC2C(N)=O)c1` (centres undefined)?
FBA Mtb inh: 5; BH1578 lux ind: -2; GDH-TPI inh: 11

Results for O=C(CS(=O)(=O)c1cn(CC(=O)N2CCOCC2)c2ccccc12)Nc1ccccc1F ?
FBA Mtb inh: 0; Rv3671c inh: -6; BH1578 lux ind: inactive; RecA splice inh: 0; UGM FP inh: -1; GDH-TPI inh: 2

What do the screens show for `CC(=O)Nc1ccc(NC(=O)C(C)OC(=O)CCCN2C(=O)c3cccc4cccc(c34)C2=O)cc1` (centres undefined)?
FBA Mtb inh: 14; Rv3671c inh: 2; BH1578 lux ind: -8; RecA splice inh: 2; UGM FP inh: 3; GDH-TPI inh: 6

What do the screens show for `CCOC(=O)C1(C)CCCCN1C(=O)c1ccnc(Cl)c1` (centres undefined)?
FBA Mtb inh: 1; BH1578 lux ind: 0; GDH-TPI inh: -13

Results for CN(C)/C=N/c1ncc(C(=O)c2ccc(-c3ccccc3)cc2)s1 ?
FBA Mtb inh: -1; Rv3671c inh: 3; BH1578 lux ind: inactive; RecA splice inh: -8; GDH-TPI inh: 34*

What do the screens show for `CC1=NN(c2ccccc2)C(=O)/C1=C/c1c(O)[nH]c(=O)[nH]c1=O`?
FBA Mtb inh: -3; Rv3671c inh: -75; BH1578 lux ind: 0; RecA splice inh: 43*; UGM FP inh: -1; GDH-TPI inh: 1

What do the screens show for `O=C(N/C(=C/c1cccc([N+](=O)[O-])c1)C(=O)N1CCCCC1)c1ccco1`?
FBA Mtb inh: -3; Rv3671c inh: -4; BH1578 lux ind: -4; RecA splice inh: -1; UGM FP inh: 0; GDH-TPI inh: 4

Results for COc1ccc2c(CN3CCN(c4ccccc4OC)CC3)cc(=O)oc2c1 ?
FBA Mtb inh: 2

What do the screens show for `O=C(O)c1cc(-c2cccc(Cl)c2)nc2nc(N3CCCCC3)sc12`?
FBA Mtb inh: active; Rv3671c inh: -5; BH1578 lux ind: 0; RecA splice inh: -9; UGM FP inh: 3; GDH-TPI inh: 18

Results for Cc1onc(-c2ccccc2)c1C(=O)OCC(=O)c1ccc(F)cc1 ?
FBA Mtb inh: 0; BH1578 lux ind: -10; GDH-TPI inh: -3

How did COc1ccccc1-c1cc(C(=O)N/N=C/c2ccc(C)s2)c2ccccc2n1 do in these assays?
FBA Mtb inh: -1; Rv3671c inh: -8; BH1578 lux ind: inactive; RecA splice inh: 2; UGM FP inh: -3; GDH-TPI inh: 37*

Results for CC(CCc1ccccc1)NC(=O)COC(=O)c1ccc([N+](=O)[O-])cc1 (centres undefined) ?
FBA Mtb inh: 2; Rv3671c inh: 9; BH1578 lux ind: 1; RecA splice inh: 0; UGM FP inh: -1; GDH-TPI inh: -6

What do the screens show for `NC1=NC(=O)C(=Cc2ccccc2)S1`?
FBA Mtb inh: 3; BH1578 lux ind: -1; GDH-TPI inh: 31*

How did CCOC(=O)C1(C)CCN1C(=O)c1cccnc1Oc1ccccc1 (centres undefined) do in these assays?
FBA Mtb inh: 3; BH1578 lux ind: -1; GDH-TPI inh: 6

How did CCCCN(C(=O)c1ccccc1Br)C(c1ccc(OC)cc1)c1nc2ccccc2[nH]1 (centres undefined) do in these assays?
FBA Mtb inh: -3

How did C=C(C)CSc1nc(N)cc(=O)[nH]1 do in these assays?
FBA Mtb inh: 1; Rv3671c inh: 3; BH1578 lux ind: 17*; RecA splice inh: -2; UGM FP inh: 1; GDH-TPI inh: -2

What do the screens show for `O=C(N/N=C\C=C\c1ccco1)c1cncc(Br)c1`?
FBA Mtb inh: -2; Rv3671c inh: 6; BH1578 lux ind: inactive; RecA splice inh: 1; UGM FP inh: 0; GDH-TPI inh: 34*

Results for Cc1ccc(-n2c(C)cc(=O)cc2C)cc1[N+](=O)[O-] ?
FBA Mtb inh: 0; Rv3671c inh: 9; BH1578 lux ind: 25*; RecA splice inh: 0; UGM FP inh: 1; GDH-TPI inh: 1

Results for CCOC(=O)Nc1ccc2c(C)cc(=O)oc2c1 ?
FBA Mtb inh: 199*; Rv3671c inh: 5; BH1578 lux ind: 1; RecA splice inh: -3; UGM FP inh: 0; GDH-TPI inh: 29

What do the screens show for `O=C(CNC(=O)c1ccc(Br)o1)Nc1cccc(S(=O)(=O)N2CCOCC2)c1`?
FBA Mtb inh: -1; Rv3671c inh: 0; BH1578 lux ind: inactive; RecA splice inh: 0; UGM FP inh: -2; GDH-TPI inh: -1

Results for COc1ccc(Cl)cc1S(=O)(=O)NCCCn1ccnc1 ?
FBA Mtb inh: 1; Rv3671c inh: 3; BH1578 lux ind: inactive; RecA splice inh: -3; UGM FP inh: -1; GDH-TPI inh: -1

What do the screens show for `Cc1cc(F)ccc1C(O)c1ncc(-c2ccc(Oc3ccccc3)cc2)[nH]1` (centres undefined)?
FBA Mtb inh: -1; BH1578 lux ind: -1; GDH-TPI inh: 5

Results for CCN(CCn1cccn1)C(=O)c1ccc(OC2CCN(C(=O)CCOC)CC2)cc1 ?
FBA Mtb inh: -2; BH1578 lux ind: inactive; GDH-TPI inh: -1

Results for O=C(O)c1ccc(-n2cccc2/C=C2/NC(=O)N(c3ccccc3)C2=O)cc1 ?
FBA Mtb inh: 0; Rv3671c inh: 4; BH1578 lux ind: -1; RecA splice inh: 3; UGM FP inh: 3; GDH-TPI inh: 32*

What do the screens show for `O=C(CC1S/C(=N/N=C/c2cccs2)NC1=O)Nc1ccc(Cl)c(Cl)c1` (centres undefined)?
FBA Mtb inh: -1; Rv3671c inh: 2; BH1578 lux ind: 0; RecA splice inh: -2; GDH-TPI inh: 16

How did Cc1cccc(NC(=S)N/N=C/c2cccc([N+](=O)[O-])c2)c1 do in these assays?
FBA Mtb inh: 2; Rv3671c inh: -12; BH1578 lux ind: inactive; RecA splice inh: 1; UGM FP inh: 0; GDH-TPI inh: 33*

How did COC(=O)c1sccc1-c1ccc(/C=N/OC(=O)c2ccccc2)o1 do in these assays?
FBA Mtb inh: 14; Rv3671c inh: 10; BH1578 lux ind: -14; RecA splice inh: 2; UGM FP inh: -3; GDH-TPI inh: 31*

What do the screens show for `CCOc1cc(/C=N/N=C(/N)c2nonc2N)cc(Br)c1OCc1ccc(Cl)cc1`?
FBA Mtb inh: 1; Rv3671c inh: -31; BH1578 lux ind: inactive; RecA splice inh: 0; UGM FP inh: -1; GDH-TPI inh: 32*

How did COc1ccc(-c2sc3ccc(OC)cc3c2C#CCCO)cc1 do in these assays?
FBA Mtb inh: 8; Rv3671c inh: -29; BH1578 lux ind: 0; RecA splice inh: -1; UGM FP inh: 1; GDH-TPI inh: 18

How did COc1ccc(CCCNC(=O)C2(C)Cc3c(-c4cccc(C(N)=O)c4)ccnc3O2)cc1 (centres undefined) do in these assays?
FBA Mtb inh: 2; BH1578 lux ind: inactive; GDH-TPI inh: 12

How did CC(=O)NC(c1ccccc1)c1nc(-c2cccc(F)c2)cs1 (centres undefined) do in these assays?
FBA Mtb inh: -4; BH1578 lux ind: inactive; GDH-TPI inh: -4

Results for CN(C)S(=O)(=O)c1ccc(-c2cn3ccccc3n2)cc1 ?
FBA Mtb inh: 160*; Rv3671c inh: -12; RecA splice inh: 2; UGM FP inh: 1; GDH-TPI inh: 7

High-throughput results from PubChem BioAssay.
